High-throughput results deposited in PubChem BioAssay by The Scripps Research Institute Molecular Screening Center.
GPR151 ag: human GPR151 activation. 650,000 compounds, 1% hits. Q8TDV0. PathHunter beta-arrestin GPR151 cells, luminescence. activation, % at 11.2 µM; in the data active = activation above about 4.9%;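 also: 0% = median of compound wells and 100% = cells with positive control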
Target sequence (Q8TDV0 whole entry, looked up): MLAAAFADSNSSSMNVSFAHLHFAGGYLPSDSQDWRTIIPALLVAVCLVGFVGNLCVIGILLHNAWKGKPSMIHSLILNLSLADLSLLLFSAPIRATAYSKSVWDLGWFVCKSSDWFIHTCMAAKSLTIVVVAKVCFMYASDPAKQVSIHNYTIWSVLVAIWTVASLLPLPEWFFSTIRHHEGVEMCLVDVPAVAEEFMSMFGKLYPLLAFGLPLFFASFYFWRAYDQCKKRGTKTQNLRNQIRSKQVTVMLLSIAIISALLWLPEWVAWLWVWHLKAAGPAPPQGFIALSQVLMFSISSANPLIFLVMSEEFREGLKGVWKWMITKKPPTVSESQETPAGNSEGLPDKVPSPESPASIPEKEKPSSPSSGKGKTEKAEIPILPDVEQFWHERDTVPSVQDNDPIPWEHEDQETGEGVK
TEAD-YAP inh: TEAD-YAP interaction inhibition; HEK-TIYL cells, TEAD-Gal4/YAP UAS-luciferase luminescence; inhibition, % at 9.12 µM; 640,000 compounds, 1.4% hits; AID 1259422; in the data active = inhibition above about 32%;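 also: 0% = median of test compound wells and 100% = reference inhibitor wells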
MITF inh: blocks human microphthalmia-associated transcription factor. O75030. AlphaScreen MITF homodimerization, bead proximity signal. inhibition, % at 2.6 µM. 650,000 compounds, 0.91% hits. AID 1259374; in the data active = inhibition above about 50%;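 also: 0% = vehicle wells with protein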
FBW7 activator: activators of human E3 ligase FBW7 | AlphaScreen FBW7–phospho-cyclin E peptide binding, activator screen | normalized activity (activation), % at 26.1 µM | 650,000 compounds, 0.13% hits; in the data active = normalized activity above about 1.9%;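 also: purified mutant Fbw7 with reduced substrate affinity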
GPR151 confirm: confirmation of human GPR151 activators; 6,700 tested, under 10 active; GPR151 PathHunter beta-arrestin cells, luminescence, 90 min; % of EA-reagent control over plate median; shares compounds with GPR151 ag; activation, % at 11.2 µM;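 active = mean percent activation across replicates above the confirmation screen cutoff of 4.91%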
GPR119 counter: activates human GPR119 in a GPR151 counter-screen. shares compounds with GPR151 ag. GPR119 PathHunter beta-arrestin cells, luminescence, 90 min; 0 = compound-well median, 100 = enzyme-acceptor control. activation, % at 11.2 µM. 6,700 compounds, 0.3% hits. AID 1508611;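 active = mean percent activation in the counterscreen above 29.09%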;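 also: counterscreen on off-target GPR119 to flag nonselective hits from the GPR151 activator screen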
* marks the source's active call; other numbers are inactive results. Sampled rows, rich in hits. Any-hit rate of the full collection: about 3.4%.

`COc1ccc(CNc2ccc3c(c2)ncn3C)c(OC)c1` gave GPR151 ag -1, TEAD-YAP inh -55, MITF inh -4 and FBW7 activator 0.
Screening NS(=O)(=O)c1ccc(NC(=S)NC2CCN(Cc3ccccc3)CC2)cc1 returned GPR151 ag 0, TEAD-YAP inh 10, MITF inh 13 and FBW7 activator 0.
`O=C1N[C@@H](Cc2ccc(O)cc2)C(=O)N2CCN(C(=O)c3cc(F)ccc3F)C[C@H]12` gave GPR151 ag 5.7*, TEAD-YAP inh -18, MITF inh -2, FBW7 activator 0, GPR151 confirm 1 and GPR119 counter 9.
For O=C(CN(c1ccccc1Cl)S(=O)(=O)c1ccccc1)NC1CC1 the results were GPR151 ag 5.9*, TEAD-YAP inh -4, MITF inh -2, FBW7 activator 0, GPR151 confirm 0 and GPR119 counter -5.
Screening O=C(NCSC1=NCCS1)c1ccccc1 returned GPR151 ag 8.2*, TEAD-YAP inh -10, MITF inh 1, FBW7 activator 0, GPR151 confirm 0 and GPR119 counter 5.
Screening COc1cccc(C=O)c1OCc1ccc(F)cc1 returned GPR151 ag 5.2*, TEAD-YAP inh 0, MITF inh -12, FBW7 activator 0, GPR151 confirm 1 and GPR119 counter -5.
`CC1=C(C(=O)c2ccccc2)C(c2ccc(C)cc2C)NC(=O)N1` (stereo not drawn) gave GPR151 ag 3, TEAD-YAP inh -5, MITF inh -4 and FBW7 activator 0.
O=S(=O)(NCc1csc(-c2cccnc2)n1)c1ccc(Br)cc1 was read as GPR151 ag 5.6*, TEAD-YAP inh -9, MITF inh 11, FBW7 activator 0, GPR151 confirm 0 and GPR119 counter -10.
CCCN(CCC)CCCN1C(=O)C2C(C(=O)Nc3ccc(F)c(Cl)c3)C3C=CC2(O3)C1C(=O)NC1CCCC(C)C1C (stereo not drawn) was read as GPR151 ag -1, TEAD-YAP inh 2, MITF inh -7 and FBW7 activator 0.
For Cc1cc(C(=O)NCC2CCCN(CCCn3cccn3)C2)no1 (stereo not drawn) the results were GPR151 ag -1, TEAD-YAP inh -5, MITF inh -4 and FBW7 activator 0.
`O=c1c2ccccc2cnn1Cc1n[nH]c(=S)n1-c1ccc2c(c1)OCCO2` gave GPR151 ag 1, TEAD-YAP inh -14, MITF inh 7 and FBW7 activator 0.
N#CC(C(=O)c1cccc(N2C(=O)CCC2=O)c1)c1ccccn1 (stereo not drawn) was read as GPR151 ag 2, TEAD-YAP inh 5, MITF inh 5 and FBW7 activator 0.
`C=CCN1C(=O)/C(=C\c2cc(Cl)c(O)c(OCC)c2)C(=O)NC1=S` gave GPR151 ag 7.4*, TEAD-YAP inh -11, MITF inh 6, FBW7 activator 0, GPR151 confirm -1 and GPR119 counter 0.
Screening O=C(Nc1cc(C(F)(F)F)ccc1F)C1CCCC1 returned GPR151 ag 13*, TEAD-YAP inh -9, MITF inh -3, FBW7 activator 0, GPR151 confirm 1 and GPR119 counter 7.
Screening O=C(CSC(=S)N1CCCCC1)c1ccc([N+](=O)[O-])cc1 returned GPR151 ag 6.1*, TEAD-YAP inh -32, MITF inh 20, FBW7 activator 0, GPR151 confirm 0 and GPR119 counter -5.
Screening O=C(Nc1ccccc1Cl)c1ccccc1Nc1nc(-c2ccccc2)cs1 returned GPR151 ag -1, TEAD-YAP inh -2, MITF inh -6 and FBW7 activator 0.
Screening CSC1=NC(c2cccc([N+](=O)[O-])c2)C(C(=O)OC(C)C)=C(C)N1 (stereo not drawn) returned GPR151 ag 5.1*, TEAD-YAP inh 1, MITF inh 4, FBW7 activator 0, GPR151 confirm 0 and GPR119 counter 7.
